# Among all 69,000 compounds or so, about 8,600 (12%) showed an effect of 50% or more. The sample as a whole holds a higher share of strong results than the screen did.
# System: Plasmodium berghei
# Test: Screen against P. berghei liver stage (PbLuc), transformed with Luciferase, at 10uM
# Type: functional, HepG2
# Conditions: tested at 10 uM
row,Compound,INHIBITION [%]
1,CC(C)C1Nc2ccccc2C(=O)N1CC(=O)Nc1nc2c(s1)CCC2 (centres undefined),16.5
2,Cc1nccnc1CCC1COCCN1C(=O)CCc1c(C)noc1C (centres undefined),9.05
3,CC(C)NC(=O)C1CN(C(=O)N(C)C)CC12CCOCC2 (centres undefined),89.2
4,Cc1ccc(N2C[C@H]3CCC[C@@]3(COc3cccnc3)C2)nn1,-44.2
5,CC(=O)N1CCN([C@@H]2CN(C(=O)c3ccccc3)C[C@H]2O)CC1,11.8
6,CN(CC(=O)NCC(F)(F)F)Cc1nc2c(s1)CCCC2,46.7
7,NS(=O)(=O)c1cccnc1Nc1cccc(Cl)c1Cl,27.4
8,COc1ccc(-c2cc(C(=O)NCCn3ccnc3)n(C)n2)cc1,-5.8
9,COc1ccc(COCC(O)CSc2ccc(NC(C)=O)cc2)cc1 (centres undefined),5.75
10,COc1ccc(CN2CC(O)CN(C(=O)OCC(C)C)CC2=O)cc1 (centres undefined),15.4
11,Cc1nnc(C2Cc3ccccc3CN2Cc2nc(C3CC3)no2)o1 (centres undefined),23.7
12,CCc1cc(C(=O)N2CCC(O)(Cn3ccc4ccncc43)CC2)no1,-0.902
13,CN(C(=O)c1ccc(S(=O)(=O)NC(C)(C)C)cc1)C1(C#N)CCC1,50.4
14,CCc1ccc(C2COCCN2C(=O)Nc2ccc(C#N)cc2)o1 (centres undefined),65.3
15,Cc1nnc(NCCC(=O)NCc2ccccc2)c(C#N)c1C,12.3
16,O=C1CCc2cc(-c3csc(CCN4CCOC4=O)n3)ccc2N1,-26.6
17,COc1ccc(CN2CCc3ncnc(C4CCOC4)c3CC2)cc1 (centres undefined),24.6
18,Cn1cc(-c2cnc(N3CCCC3)nc2)cc1C(=O)O,-50.8
19,Cn1ccnc1CNC(=O)CCc1cccc(F)c1,-0.35
20,CC(=O)N1CCc2c(nc(N(C)C)nc2NCCCn2ccnc2C)C1,71.3
21,Cc1nc(C)c(C(=O)N2Cc3ccccc3OCC2Cn2ccnc2)o1 (centres undefined),25.8
22,CC(C)n1cnnc1CNC(=O)c1cnn(Cc2ccccc2)c1,-24.4
23,O=C(c1ccncc1)N1CCCC(c2ncncc2-c2ccncc2)C1 (centres undefined),12.3
24,O=C(c1cccs1)N1CCC(O)(CN2CCc3ccccc3C2)C1 (centres undefined),37.5
25,Fc1cccnc1N1CCOCC2(CCCN(c3nncs3)C2)C1 (centres undefined),12.6
26,CCC(C)NS(=O)(=O)c1ccc(C(=O)N(C)C2(C#N)CCC2)cc1 (centres undefined),46.3
27,O=C(NCCCn1nc2ccccn2c1=O)NCc1ccccc1,-9.76

row,Compound,INHIBITION [%]
1,O=C1C[C@H]2[C@@H](CCN2C(=O)c2ccccc2)N1CCN1CCOCC1,30.1
2,CC(C)c1cncnc1N1CC[C@H](N2CCOCC2)[C@H](CCCO)C1,30.5
3,Cc1ccc(C(CNCc2cccnc2)N2CCOCC2)s1 (centres undefined),42.3
4,NCC1Cc2cc(-c3cncc(C(=O)N4CCCCC4)n3)cc(F)c2O1 (centres undefined),18.3
5,Cn1cnnc1C1CCN(C(=O)COCc2ccccc2Cl)CC1,39.2
6,Cn1ncc(NC(=O)Cn2cc(-c3ccc(F)cn3)cn2)n1,77.9
7,CS(=O)(=O)NCC1CCCN(C(=O)c2cccc(F)c2)C1 (centres undefined),38.5
8,COc1cc(-c2cc(C3CCOC3)c(C#N)c(N)n2)ccc1O (centres undefined),53
9,N#Cc1cc(S(N)(=O)=O)ccc1N1CCN(c2ccccc2)CC1,-33.7
10,c1ccc2oc(CN3CCCC3c3noc(C4CC4)n3)nc2c1 (centres undefined),-87.5025
11,CCOCC1CN(C(=O)Cc2ccccn2)Cc2cnn(CC)c21 (centres undefined),54.4
12,COCCO[C@H]1CCN(c2cc(OC)ncn2)[C@H]1Cc1cccnc1,82.8
13,CCc1cnccc1C(=O)NC1CCN(C(=O)OC)CC1,-7.16
14,CCCc1nc(CNc2nc(C)nc3oc(C)nc23)cs1,50.8
15,COc1ncccc1CNC(=O)NC1CCOc2ccccc21 (centres undefined),29.6
16,COc1cccc2c1ccn2CCC(=O)N1CCCC(C(=O)O)C1 (centres undefined),-22.9
17,Cc1ccoc1C(=O)N1C[C@H](OCC2CC2)[C@H]2OCCC[C@H]21,-31
18,COC1CCN(C(=O)CC2CCCC2)CC(=O)N(C)c2ccccc21 (centres undefined),3.31
19,CC(C)N1CCC2(CC1)C[C@@H](O)[C@H](c1ccccc1)NC2=O,40
20,CCOC(=O)CNC(=O)N1CCCC(CNC(=O)c2ccco2)C1 (centres undefined),3.73
21,c1cncc(CN2CCCC(c3nnc(-c4cnccn4)o3)C2)c1 (centres undefined),-22.6
22,NCC(=O)N1CCC2(CC1)CN(C(=O)Cc1ccc(Cl)cc1)CCO2,-26.3
23,O=C1CCCC2=Nc3nonc3NC(c3ccc(F)cc3F)C12 (centres undefined),-37.6
24,CNC(=O)[C@@H]1C[C@@H](N)CN1C(=O)CCSCc1ccc(F)cc1,9.63
25,Cc1cnc(C)c(N2CCC(c3nccn3Cc3cscn3)CC2)n1,8.51
26,CS(=O)(=O)N1Cc2nc(C(=O)NCc3ccccc3)oc2C1,24.6
27,NCCC(=O)N1CCC2(CC1)CN(C(=O)Cc1ccc(Cl)cc1)CCO2,64.8
